{"source": "PubChem BioAssay AID489028", "about": "(Sanford-Burnham Center for Chemical Genomics, 2010)", "note": "In all, about 10,000 compounds went through this assay and about 5,600 (56%) were called active. The set was probably picked from earlier hits. A selection follows. Unmarked numbers belong to inactive results. Rule as the data show it: active = inhibition above about 40%; inactive = the rest."}
{"biological_target": "Protein Mdm4 (Homo sapiens) + E3 ubiquitin-protein ligase Mdm2 (Homo sapiens) (UniProt O15151+Q00987)", "sequence (O15151 whole entry, looked up)": "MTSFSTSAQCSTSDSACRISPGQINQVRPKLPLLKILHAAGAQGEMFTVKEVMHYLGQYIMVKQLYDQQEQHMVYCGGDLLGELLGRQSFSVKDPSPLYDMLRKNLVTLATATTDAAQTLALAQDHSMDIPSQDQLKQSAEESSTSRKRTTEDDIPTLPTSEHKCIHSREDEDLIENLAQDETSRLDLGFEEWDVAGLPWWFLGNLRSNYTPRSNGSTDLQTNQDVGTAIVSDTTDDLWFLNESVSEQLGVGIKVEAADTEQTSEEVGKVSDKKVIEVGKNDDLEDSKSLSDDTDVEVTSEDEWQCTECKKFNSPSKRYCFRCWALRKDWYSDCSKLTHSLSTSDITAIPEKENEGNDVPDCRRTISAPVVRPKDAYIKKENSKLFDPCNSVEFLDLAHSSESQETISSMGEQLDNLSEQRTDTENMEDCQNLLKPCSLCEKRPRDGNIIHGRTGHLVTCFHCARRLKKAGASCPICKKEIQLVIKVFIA", "sequence (Q00987 whole entry, looked up)": "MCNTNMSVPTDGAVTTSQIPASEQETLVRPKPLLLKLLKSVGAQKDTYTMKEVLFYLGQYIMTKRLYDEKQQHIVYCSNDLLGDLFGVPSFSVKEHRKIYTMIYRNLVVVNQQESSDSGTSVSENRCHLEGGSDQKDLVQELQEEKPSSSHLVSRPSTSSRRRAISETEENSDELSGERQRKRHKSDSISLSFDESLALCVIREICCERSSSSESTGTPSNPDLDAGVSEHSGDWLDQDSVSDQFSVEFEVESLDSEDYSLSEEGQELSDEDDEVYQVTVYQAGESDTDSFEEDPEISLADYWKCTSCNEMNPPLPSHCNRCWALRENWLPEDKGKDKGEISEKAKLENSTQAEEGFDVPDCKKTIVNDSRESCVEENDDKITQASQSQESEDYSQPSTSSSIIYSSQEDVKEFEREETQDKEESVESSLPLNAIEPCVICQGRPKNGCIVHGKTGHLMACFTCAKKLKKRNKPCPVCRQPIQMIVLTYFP", "assay": "Mdm2-MdmX complex disruptors, retested hits, confirmation, luminescence, single concentration (AID 489028)", "conditions": "Mdm2-MdmX binding, luminescent assay; at 8 µM; stronger effect = higher value"}
{"compound": "CCCc1nc(NCc2ccc3c(c2)OCO3)c2nnn(Cc3ccccc3Cl)c2n1", "inhibition": "62% (active)"}
{"compound": "COc1cccc2sc(NNC(=O)c3nc4ccccc4s3)nc12", "inhibition": "45.7% (active)"}
{"compound": "CCOC(=O)C1=C(NC(=S)NC(=O)c2ccccc2)c2ccccc2CC1(C)C", "inhibition": "28.8%"}
{"compound": "COc1cc(SC)ccc1C(=O)Nc1nc(C)cs1", "inhibition": "57.5% (active)"}
{"compound": "Cc1nn(-c2ccccc2)c2sc(C(=O)N(Cc3ccco3)C(C)C(=O)NC(C)(C)C)cc12", "note": "(stereo not given)", "inhibition": "12.8%"}
{"compound": "Cc1ccccc1C(=O)N1CCN(c2ccc(NC(=O)c3cccs3)cc2)CC1", "inhibition": "48.6% (active)"}
{"compound": "Cc1cccc(CS(=O)(=O)c2ncc(Cl)c(C(=O)Nc3ccc(F)cc3)n2)c1", "inhibition": "75.5% (active)"}
{"compound": "O=C1/C(=C\\c2ccccc2Cl)SC(=S)N1CCC(=O)N1CCCc2ccccc21", "inhibition": "60.8% (active)"}
{"compound": "COC(=O)C1=C(Nc2ccc(C)cc2)C=C(C)C(C(=O)OC)C1c1ccc(F)cc1", "note": "(stereo not given)", "inhibition": "53.5% (active)"}
{"compound": "CCOc1cc(-c2cc(-c3ccc(NC(C)=O)cc3)nc(N)c2C#N)ccc1O", "inhibition": "31.6%"}
{"compound": "COc1ccc(-c2cc(C(=O)N(C)Cc3ccc(OC)c(OC)c3OC)c3ccccc3n2)cc1OC", "inhibition": "46.9% (active)"}
{"compound": "CC(Nc1nc(N2CCCC2)nc2ccccc12)c1ccccc1", "note": "(stereo not given)", "inhibition": "40.5% (active)"}
{"compound": "N#Cc1ccc(C(=O)Nc2nc(-c3cccs3)c(C(=O)C(F)(F)F)s2)cc1", "inhibition": "86.9% (active)"}
{"compound": "O=C(/C=C/c1ccccc1)Nc1nnc(SCC(=O)c2ccc3ccccc3c2)s1", "inhibition": "2.95%"}
{"compound": "CC(=O)Nc1ccc(NC(=O)C(C)OC(=O)c2ccccc2C(=O)c2ccc(Cl)c([N+](=O)[O-])c2)cc1", "note": "(stereo not given)", "inhibition": "84.5% (active)"}
{"compound": "Cc1cccc(NC(=O)c2nc(S(=O)(=O)Cc3ccccc3)ncc2Cl)c1", "inhibition": "95.2% (active)"}
{"compound": "O=c1[nH]c(CCl)nc2cc(-c3ccc(Cl)cc3)sc12", "inhibition": "7.45%"}
{"compound": "Cc1cc(C(=O)NC2CCCc3c2cnn3-c2cccc(C)c2C)c(C)o1", "note": "(stereo not given)", "inhibition": "61.6% (active)"}
{"compound": "COc1ccc2c(c1OC)C(=O)OC2Nc1nc(-c2ccccc2)cs1", "note": "(stereo not given)", "inhibition": "73.8% (active)"}
{"compound": "COc1ccc(-c2ccc(Nc3ccc(S(=O)(=O)N4CCCC4)cc3)nn2)cc1OC", "inhibition": "53.5% (active)"}
{"compound": "Cc1ccc2[nH]c(=O)c(CN(CCCN(C)C)C(=O)Nc3cccc(Cl)c3)cc2c1", "inhibition": "44.1% (active)"}
{"compound": "CCOC(=O)Nc1ccc2c(c1)N(C(=O)CCCl)c1ccccc1[S@]2=O", "inhibition": "41.2% (active)"}
{"compound": "CCN1CCN(c2nc(Nc3cc(OC)ccc3OC)nc(Nc3cc(OC)ccc3OC)n2)CC1", "inhibition": "12.1%"}
{"compound": "CCC(c1nnnn1C1CCCC1)N(Cc1cccs1)Cc1cc2cccc(C)c2[nH]c1=O", "note": "(stereo not given)", "inhibition": "13.8%"}
{"compound": "CCn1c(O)c(N=NC(=O)c2cccc(S(=O)(=O)N3CCCCC3)c2)c2ccccc21", "inhibition": "36.7%"}
{"compound": "CCCCNc1c(-c2cccc(Sc3ccc(OC)cc3)c2)nc2ccccn12", "inhibition": "-9.4%"}
{"compound": "COc1ccc(Cc2nnc(N/N=C/c3ccccc3O)[nH]c2=O)cc1OC", "inhibition": "76.2% (active)"}
{"compound": "Oc1ccc(N=Nc2nccs2)c(O)c1", "inhibition": "35%"}
{"compound": "COc1ccc(C2CC(c3ccccc3)=NN2C(=O)c2ccc(Cl)c([N+](=O)[O-])c2)cc1", "note": "(stereo not given)", "inhibition": "46.1% (active)"}
{"compound": "CS(=O)(=O)N(CC(O)Cn1c2ccccc2c2ccccc21)c1cccc2ccccc12", "note": "(stereo not given)", "inhibition": "15.5%"}
{"compound": "CC(=O)/C(=N\\Nc1ccc(Cl)cc1Cl)Sc1cccc2cccnc12", "inhibition": "63% (active)"}
{"compound": "CCCCNC(=O)C(C)N(CCN(C)C)C(=O)CCCCCN1C(=O)NC(c2ccc(Cl)cc2)C(C(=O)OCc2ccccc2)=C1C", "note": "(stereo not given)", "inhibition": "49.5% (active)"}
{"compound": "COc1ccc(CNC(=O)C[C@H]2C[C@H](C(=O)N3CCOCC3)[C@@]3(CCC4CCCC4)c4[nH]c5ccc(Cl)cc5c4CCN3C2=O)cc1OC", "inhibition": "49.1% (active)"}
{"compound": "COc1cccc(CNCCc2c[nH]c3ccccc23)c1OCc1ccccc1F", "inhibition": "45.4% (active)"}
{"compound": "OCCNc1nc(Nc2ccc(Cl)c(Cl)c2)nc2ccccc12", "inhibition": "69.5% (active)"}
{"compound": "CC1=C/C(=N\\OS(=O)(=O)c2ccccc2)C=CC1=O", "inhibition": "45.8% (active)"}
{"compound": "C=CCn1c(C)cc(C(=O)CN2C(=O)c3ccccc3C2=O)c1C", "inhibition": "68% (active)"}
{"compound": "COc1cccc(-c2nnc(NC(=O)c3ccc(S(=O)(=O)N(CC(C)C)CC(C)C)cc3)o2)c1", "inhibition": "52.3% (active)"}
{"compound": "COc1cccc(NC(=O)[C@H](Cc2c[nH]c3ccccc23)NC(=O)[C@@H]2Cc3ccccc3CN2)c1", "inhibition": "76% (active)"}
{"compound": "COc1ccccc1C(=O)NC(=S)NC12CC3CC(CC(C3)C1)C2", "inhibition": "21.8%"}
{"compound": "CCOc1cc(NC(=O)c2ccco2)c(OCC)cc1NC(=O)COc1ccccc1", "inhibition": "25.9%"}
{"compound": "COc1cc2[nH]c(=S)n(Cc3ccc(F)cc3)c(=O)c2cc1OC", "inhibition": "15.8%"}
{"compound": "Cc1c(NC(=O)CSc2cccc3cccnc23)c(=O)n(-c2ccccc2)n1C", "inhibition": "10.3%"}
{"compound": "COc1cccc2sc(N(CCCN(C)C)C(=O)C(c3ccccc3)c3ccccc3)nc12", "inhibition": "86.2% (active)"}
{"compound": "CCCCCCCCn1c2c(c(=N)c3c1CCC3)CCCC2", "inhibition": "91.8% (active)"}
{"compound": "CCCC(O)(CCC)C(=O)NN(C(=O)CCl)c1cccc(C)c1", "inhibition": "58.3% (active)"}
{"compound": "COc1ccc(CCn2c(=N)c(C(=O)NCC3CCCO3)cc3c(=O)n4cccc(C)c4nc32)cc1OC", "note": "(stereo not given)", "inhibition": "48.1% (active)"}
{"compound": "COc1ccc(CN2CN(C(C)C)CSC2=S)cc1", "inhibition": "-10.1%"}
{"compound": "COc1cc(OC)c2c(-c3cccc(-c4cccc(N)c4)c3)cc(=O)oc2c1", "inhibition": "52.7% (active)"}
{"compound": "COc1cc(/C=C2\\Oc3ccc(C#Cc4ccc(O)cc4)cc3C2=O)cc(OC)c1", "inhibition": "33.2%"}
{"compound": "O=C(/C=C/c1ccc(Cl)c([N+](=O)[O-])c1)c1ccc(O)cc1", "inhibition": "85.4% (active)"}
{"compound": "Nc1nc(CC(=O)CSc2ccc(Cl)cc2)nc(Nc2ccc(F)cc2)n1", "inhibition": "71% (active)"}
{"compound": "Cc1cccc(-n2c(C)cc(/C=N\\NC(=O)c3cccs3)c2C)c1", "inhibition": "40.1% (active)"}
{"compound": "CCCCC(O)(CCCC)C(=O)NN(C(=O)CCl)c1ccccc1", "inhibition": "57.1% (active)"}
{"compound": "Cc1ccc(-c2cccc([C@H]3[C@@H]4C=CC[C@@H](C)[C@@H]4C(=O)N3Cc3ccccc3)c2)cc1", "inhibition": "-5.3%"}
{"compound": "CC(=O)c1ccc(S(=O)(=O)N2CCN(C(=O)/C=C/c3ccc4ccccc4n3)CC2)cc1", "inhibition": "71.5% (active)"}
{"compound": "Cc1[nH]c(C)c(S(=O)(=O)N2CCN(c3cccc(C(F)(F)F)c3)CC2)c1C(=O)N1CCCCC1", "inhibition": "52.8% (active)"}
{"compound": "O=C(N/N=C\\c1cc2c(cc1Cl)OCO2)c1ccc(Br)s1", "inhibition": "57.1% (active)"}
{"compound": "Clc1ccc2c(c1)C1=C(C(c3ccncc3)O2)C(c2ccc(Br)cc2)n2ncnc2N1", "note": "(stereo not given)", "inhibition": "25.8%"}
{"compound": "CN(NC(=O)c1ccccc1)c1nc2ccccc2nc1C(F)(F)F", "inhibition": "51.9% (active)"}
{"compound": "CCOc1ccc(C(C)=O)cc1COC(=O)c1cnc(Cl)c(Cl)c1", "inhibition": "19%"}
{"compound": "COc1cc2c(cc1NC(=O)COC(=O)/C=C/c1ccccc1)oc1ccccc12", "inhibition": "-6.7%"}
{"compound": "O=C(NNc1ccccc1Cl)C(O)(c1cccc(C(F)(F)F)c1)c1cccc(C(F)(F)F)c1", "inhibition": "36.2%"}
{"compound": "C=C(C)COc1ccc(-c2n[nH]c(C)c2-c2ccccc2OC)c(O)c1", "inhibition": "18.3%"}
{"compound": "CS(=O)(=O)c1ccc2nc(NC(=O)c3ccc(N4CCCC4=O)cc3)sc2c1", "inhibition": "7.9%"}
{"compound": "CC1CN(C(=O)CCC(=O)NCCCN2CCC(Cc3ccccc3)CC2)c2cc(Cl)ccc2O1", "note": "(stereo not given)", "inhibition": "56.8% (active)"}
{"compound": "CCOC(=O)c1cc(NC(=O)c2ccc(Cl)cc2)c(=O)oc1-c1ccccc1", "inhibition": "35.2%"}
{"compound": "Cc1[nH]nc(-c2ccc(OCc3cnn(-c4ccccc4)c3)cc2O)c1Oc1ccc(Cl)cc1", "inhibition": "25.5%"}
{"compound": "O=C(CCCN1C(=O)/C(=C/c2cccs2)SC1=S)Nc1ccc(O)cc1", "inhibition": "61.5% (active)"}
{"compound": "CCCCn1ccnc1C(=O)c1cccc(S(=O)(=O)N2c3ccccc3CC2C)c1", "note": "(stereo not given)", "inhibition": "9.35%"}
{"compound": "CCn1c(/C=C/Nc2ccccc2)[n+](CC)c2ccc(C(=O)OCC(F)(F)F)cc21", "inhibition": "13.1%"}
{"compound": "c1ccc(C2CCC(N3CCC(N4CCCCC4)CC3)CC2)cc1", "note": "(stereo not given)", "inhibition": "86.5% (active)"}
{"compound": "O=C1Nc2cc(C(=O)N3CCC(N4CCCCC4)CC3)ccc2S/C1=C\\c1ccccc1", "inhibition": "27.8%"}
{"compound": "N=c1n(CCc2ccccc2)c2ccccc2n1Cc1ccccc1F", "inhibition": "52.5% (active)"}
{"compound": "CC[C@]1(C(=O)OC)[C@H]2C(=O)N(Cc3ccccc3)C(=O)[C@H]2[C@H]2CN=C(SCc3ccccc3)N21", "inhibition": "70% (active)"}
{"compound": "Cc1nnc(NC(=O)Nc2ccc(Cl)c(Cl)c2)s1", "inhibition": "86.5% (active)"}
{"compound": "COc1ccc(-c2cc(C(F)(F)F)nc(S(C)(=O)=O)n2)cc1OC", "inhibition": "56.1% (active)"}
{"compound": "CCCCn1c(-c2cccc(C)c2)nc2cc3[nH]c(=O)c(C(C)C)nc3cc21", "inhibition": "38%"}
{"compound": "O=[N+]([O-])c1c(NCCO)cc(Sc2nc3ccccc3s2)c2nonc12", "inhibition": "96.7% (active)"}
{"compound": "Brc1ccc2ncnc(NCc3cccnc3)c2c1", "inhibition": "68.7% (active)"}
{"compound": "O=C(Cn1nnc(-c2ccccc2)n1)N/N=C/c1ccc(-c2ccc(Cl)cc2)o1", "inhibition": "55.2% (active)"}
{"compound": "CC(C)Cc1nc(Nc2ccc(S(=O)(=O)N3CCCC3)cc2)c2nnn(Cc3ccccc3)c2n1", "inhibition": "36.1%"}
{"compound": "Cc1cccc(CN2CCC(CNC(=O)Nc3ccc(F)c(Cl)c3)CC2)c1", "inhibition": "36%"}
{"compound": "CCN1/C(=C\\c2ccc3ccccc3[n+]2CC)Sc2cc(C)ccc21", "inhibition": "78.1% (active)"}
{"compound": "N#Cc1c(NC(=O)CSc2nc3ccccc3c(=O)n2Cc2ccco2)sc2c1CCCC2", "inhibition": "36.7%"}
